Redox H2O2 prof – compounds producing H2O2 with reducing agent – biochemical, NIH compound library profiling, artefact control for MLSCN library redox annotation, primary screen; DTT-dependent redox cycling H2O2, phenol red/HRP absorbance; 100% = 100 µM peroxide control, 0% = buffer; activation, % at 10 µM; 200,000 compounds, 0.03% hits; AID 878, 2007;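 active means activation of at least 50% relative to the plate's high and low controls in the primary single-dose screen; inactive means activation below 50%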;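 further: compound incubated with DTT at 0.8 mM final as the reducing agent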
Hsp70 act – Hsp70 transcriptional activators, primary screen, cell-based, HeLa, Hsp70 promoter luciferase, luminescence, 10 µM | HeLa Hsp70 promoter luciferase reporter; scaled: vehicle 0, proteasome-inhibitor control 100% | activation, % at 10 µM | 200,000 compounds, 0.04% hits;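 active means activation above the mean across all tested compounds plus 3 SD, cutoff set per campaign, cut at about 5.5% in these data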;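 further: 100% = MG132 at 30 µM as the positive control and 0% = DMSO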
p97 ATPase inh – inhibitors of human p97 ATPase, primary screen, biochemical | recombinant p97 ATPase, Kinase-Glo ATP luminescence, 3 h | 220,000 compounds, 0.42% hits | Transitional endoplasmic reticulum ATPase (Homo sapiens), P55072 | inhibition, % at 8 µM | AID 1481, 2009; in the data active means inhibition above about 15%;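 further: 0% = DMSO vehicle and 100% = wells lacking enzyme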
Target sequence (P55072 whole entry, looked up): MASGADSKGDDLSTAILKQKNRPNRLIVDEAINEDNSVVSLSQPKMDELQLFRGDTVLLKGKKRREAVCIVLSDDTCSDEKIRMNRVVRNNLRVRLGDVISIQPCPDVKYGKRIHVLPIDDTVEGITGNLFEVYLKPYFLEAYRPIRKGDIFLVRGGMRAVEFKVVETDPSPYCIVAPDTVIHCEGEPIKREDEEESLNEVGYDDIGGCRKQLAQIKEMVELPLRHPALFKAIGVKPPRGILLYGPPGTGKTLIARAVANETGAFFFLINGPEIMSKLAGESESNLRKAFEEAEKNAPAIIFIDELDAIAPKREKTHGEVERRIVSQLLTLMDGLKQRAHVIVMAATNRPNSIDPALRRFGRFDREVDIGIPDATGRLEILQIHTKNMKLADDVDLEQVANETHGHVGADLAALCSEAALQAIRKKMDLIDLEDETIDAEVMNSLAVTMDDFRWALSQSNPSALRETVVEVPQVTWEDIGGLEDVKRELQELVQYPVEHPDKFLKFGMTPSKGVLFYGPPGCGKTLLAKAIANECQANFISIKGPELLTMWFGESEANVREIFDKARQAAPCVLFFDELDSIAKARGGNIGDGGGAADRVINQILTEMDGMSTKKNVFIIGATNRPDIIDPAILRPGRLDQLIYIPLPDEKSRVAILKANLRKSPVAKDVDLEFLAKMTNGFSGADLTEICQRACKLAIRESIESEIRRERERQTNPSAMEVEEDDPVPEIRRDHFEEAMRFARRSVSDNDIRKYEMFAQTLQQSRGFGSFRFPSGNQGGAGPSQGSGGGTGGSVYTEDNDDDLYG
Wee1 stabilizer – Wee1 degradation inhibitors, primary screen, cell-based, HeLa, Wee1K328M-luciferase, luminescence; Wee1-like protein kinase (Homo sapiens), P30291; HeLa Luc-Wee1K328M stability; 100% = proteasome inhibitor MG132 effect; reporter increase, % at 5 µM; 220,000 compounds, 1.2% hits; AID 1321, 2008;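 active means activation above the mean of all tested compounds plus 3 SD, set per screening run, cut at about 8.8% in these data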;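 further: cells exposed to compound for 20 h before luminescence read; 0% = DMSO alone and 100% = MG132 at 30 µM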
HSV augment – enhancers of HSV replication in host cells, fold increase, host cell viability. maximum fold increase. 220,000 compounds, 0.005% hits. HSV replication augmentation in cells; in the data active means maximum fold increase above about 1.5; inconclusive means no clear call, values can overlap the other calls; tested in PC3 cells
p97 confirm – p97 ATPase inhibitors, retest, confirmation, biochemical; recombinant p97 ATPase, Kinase-Glo ATP luminescence; AID 1517, 2009; shares compounds with p97 ATPase inh; inhibition, % at 8 µM; 760 compounds, 44% hits;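 active means percent inhibition of p97 ATPase above a set limit, the primary screen's mean plus 3 SD, cut at about 15% in these data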;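 further: 0% = DMSO wells and 100% = wells lacking p97 protein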
* hit, by the source's call; i = inactive; ? = inconclusive; nt = no result given; ! = a repeat was not active. In the library only some 1.6% were active in any assay of this set; here they are far more common.

SMILES	Redox H2O2 prof	Hsp70 act	p97 ATPase inh	Wee1 stabilizer	HSV augment	p97 confirm
CCOC(=O)c1[nH]c2ccc(Br)cc2c1NC(=O)CCN1CCCC(C)C1 (configuration not stated)	1	0	17*	-1	i	-1
CCOc1cc2c3c(c1)C(C)=CC(C)(C)N3C(=O)C2=O	-1	0	4	-1	i	nt
O=C(N/N=C/c1c(Cl)nc2ccccn2c1=O)c1cccnc1	nt	nt	17*	3	i	9
CCCC(=O)OCC(=O)Nc1ccc2[nH]c(=O)[nH]c2c1	-1	0	3	0	i	nt
O=C(CC1Sc2ncnn2C1=O)Nc1ccccc1 (configuration not stated)	0	0	16*	0	i	7
Cc1cc(C2=NNC(=NCCc3ccccc3)SC2)c(C)n1-c1c(C)n(C)n(-c2ccccc2)c1=O	nt	nt	16*	4	i	7
COc1ccc2ccccc2c1/C=N/NC(=O)c1sc(N)c(C#N)c1C	-1	0	18*	0	i	39*
CC(C)c1nc2sc3c(=O)[nH]cnc3c2c2c1CCC2	0	0	9	-2	i	nt
Nc1c(N2CCCC2)cc(Cl)c2nonc12	6	0	32*	-2	i	20*
O=C(CSc1ccc(F)cc1)Nc1ccc(Br)cc1	-1	0	-1	6	i	nt
CC(C)[C@H](NC(=O)Nc1ccccc1F)C(=O)O	0	0	15*	-2	i	8
COc1ccc(N2C(=O)CC(c3ccccc3)C2=O)cc1 (configuration not stated)	nt	nt	3	0	i	nt
COc1cc2c(cc1OC)C(C)N(C(=O)c1cccs1)CC2 (configuration not stated)	-3	0	16*	-1	i	21*
CN(C)c1ccc(O)c2c1CC1CC3C(N(C)C)C(=O)C(C(N)=O)=C(O)[C@@]3(O)C(=O)C1=C2O (some centres not stated)	nt	nt	nt	nt	i	nt
Cc1ccccc1CN1C2=NCCCN2c2ccccc21	0	0	15*	1	i	1
CSc1ccccc1NC(=O)Nc1ccc(F)c(Cl)c1	2	0	25*	0	i	4
O=c1c(-c2ccc([N+](=O)[O-])cc2)coc2c(O)c(O)ccc12	nt	nt	18*	-2	i	24*
CC(C)N1C(=O)CC(Nc2cccc3cccc(N)c23)C1=O (configuration not stated)	-1	0	18*	0	i	3
CSc1c(CC(=O)NCCO)n(C)c2ccccc12	3	0	17*	-2	i	0
NC(=S)N/N=C/c1ccc(-c2cc(Cl)c(Cl)cc2Cl)o1	0	0	-1	-3	i	nt
COC(=O)C1CCN(C(=O)CCC2CCCCC2)CC1	1	0	-3	1	i	nt
CCOc1cc(/C=C2\C(=O)N(CCC#N)N=C2C)ccc1OCC(N)=O	-2	0	17*	3	i	6
Cc1ccccc1NC(=S)NCc1ccco1	0	0	2	2	i	nt
Cc1csc2c(=O)sc(NC(=O)c3ccc(F)cc3Cl)nc12	nt	nt	17*	4	i	19*
NC1=NC2(CCCCC2)N(c2cccc(Cl)c2)C(N)=N1	0	0	25*	0	i	2
SMILES	Redox H2O2 prof	Hsp70 act	p97 ATPase inh	Wee1 stabilizer	HSV augment	p97 confirm
CC(C(=O)NC(=O)NCc1ccccc1)N1C(=O)c2ccccc2C1=O (configuration not stated)	1	0	1	1	i	nt
Cc1ccc(-c2csc(/C(C#N)=C(\O)CCl)n2)cc1	1	0	6	6	i	nt
O=C(NCCc1ccccc1F)C1CCCN1S(=O)(=O)c1ccccc1 (configuration not stated)	1	0	4	-4	i	nt
Cc1ccccc1C(=O)NC1CCSC1=O (configuration not stated)	nt	nt	0	1	i	nt
CCNC(=O)COc1ncnc2scc(-c3ccc(F)cc3)c12	-1	0	4	2	i	nt
CCOc1ccc(NC(=O)c2ccc(NC(=S)NC3CCCCC3)cc2)cc1	0	0	15*	0	i	9
COc1ccccc1NC1=C(Cl)C(=O)N(c2ccccc2)C1=O	1	0	17*	-2	i	27*
Nc1nc(N2CCOCC2)n[nH]1	10	0	17*	-1	i	4
CC(NC(=O)/C(C#N)=C/c1cn(-c2ccccc2)nc1-c1ccc(F)cc1)c1ccccc1 (configuration not stated)	0	0	2	-1	i	nt
Cc1cccc([C@@H]2C[C@H]3CN(Cc4cccc(Cl)c4)C(=O)[C@]34CCCN24)n1	-1	0	-1	-2	i	nt
S=C(Nc1ccc2nsnc2c1)N1CCCC1	0	0	21*	-2	i	8
CC(=O)N1CCc2cc(S(=O)(=O)CCC(=O)Nc3c(C)n(C)n(-c4ccccc4)c3=O)ccc21	2	0	-3	0	i	nt
CCc1ccc(C2=Nn3c(nnc3-c3cccs3)SC2)cc1	0	0	19*	-1	i	4
C[n+]1cccc2c(Br)ccc([O-])c21	nt	nt	45*	0	i	9
[O-][n+]1cccc2c(Br)cc(Br)c(O)c21	-1	0	4	-1	i	nt
Cn1nc(-c2ccccn2)nc2c(=O)n(C)c(=O)nc1-2	nt	nt	34*	-5	i	33*
NS(=O)(=O)c1cc2c(cc1Cl)NC(CSCc1ccccc1)=NS2(=O)=O	0	0	9	-3	i	nt
COc1cccc(OC)c1C(=O)Nc1cc(Cl)ccc1N1CCOCC1	0	0	-1	-2	i	nt
CCOC(=O)c1[nH]c2ccc(Br)cc2c1NC(=O)CCN1CCC(C)CC1	0	0	17*	3	i	2
O=C1C=C(Nc2ccccc2C(=O)O)c2ccccc2C1=O	nt	nt	23*	-2	i	21*
S=c1nc[nH]c2c1sc1nc(N3CCOCC3)c3c(c12)CCCC3	5	0	-2	0	i	nt
COc1ccccc1NC1=C(NC(C)=O)C(=O)c2ccccc2C1=O	-1	0	-5	-2	i	nt
COc1cc(CNCc2ccccn2)ccc1OCc1ccccc1Cl	0	0	-5	-2	i	nt
CC#CC#Cc1cccc(=O)o1	nt	nt	29*	-3	i	23*
Cc1ccc(-c2cc(-c3ccco3)c(C#N)c(=O)[nH]2)cc1	nt	nt	14	4	i	nt
COCC1CCCCN1Cc1cn[nH]c1-c1ccc2cc(OC)ccc2c1 (configuration not stated)	0	0	17*	-1	i	6

Screening data from PubChem.
